Assay outcomes from PubChem.
The full list was thinned out, with hits kept by preference.
HT1080NT lethal: kills 2HG-producing HT-1080-NT fibrosarcoma cells | HT-1080-NT fibrosarcoma viability, CellTiter-Glo ATP luminescence, 48 h | Potency, µM (doses to about 46.1 µM), for inactives: at the top dose activity, negative = less viability, most hits filed as cytotoxic | 360,000 compounds, 1.6% hits;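 note: NT is the 2HG producing partner of a matched IDH1 knockdown line; potency is the fitted concentration of half-maximal effect; 0% = DMSO-treated cells and -100% = media-only wells without cells; nearly all actives have a fitted effect of over 55% in size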
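Compounds were tested in concentration-response format on HT-1080-NT cells for 48 hours at 37 degrees C. Cell viability came from CellTiter-Glo luminescence; curves were classified by r2, response magnitude and activity.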
ALOX12 inh: ALOX12 (human) lipoxygenase inhibition; P18054; purified 12hLO, xylenol orange hydroperoxide absorbance; Potency, µM (titrated, usually from 108 µM), for inactives: at the highest dose activity change, negative = inhibition, most hits filed as inhibitors; 580,000 compounds, 1.1% hits; AID 1671190; note: potency is the fitted concentration of half-maximal effect
Target sequence (P18054 whole entry, looked up): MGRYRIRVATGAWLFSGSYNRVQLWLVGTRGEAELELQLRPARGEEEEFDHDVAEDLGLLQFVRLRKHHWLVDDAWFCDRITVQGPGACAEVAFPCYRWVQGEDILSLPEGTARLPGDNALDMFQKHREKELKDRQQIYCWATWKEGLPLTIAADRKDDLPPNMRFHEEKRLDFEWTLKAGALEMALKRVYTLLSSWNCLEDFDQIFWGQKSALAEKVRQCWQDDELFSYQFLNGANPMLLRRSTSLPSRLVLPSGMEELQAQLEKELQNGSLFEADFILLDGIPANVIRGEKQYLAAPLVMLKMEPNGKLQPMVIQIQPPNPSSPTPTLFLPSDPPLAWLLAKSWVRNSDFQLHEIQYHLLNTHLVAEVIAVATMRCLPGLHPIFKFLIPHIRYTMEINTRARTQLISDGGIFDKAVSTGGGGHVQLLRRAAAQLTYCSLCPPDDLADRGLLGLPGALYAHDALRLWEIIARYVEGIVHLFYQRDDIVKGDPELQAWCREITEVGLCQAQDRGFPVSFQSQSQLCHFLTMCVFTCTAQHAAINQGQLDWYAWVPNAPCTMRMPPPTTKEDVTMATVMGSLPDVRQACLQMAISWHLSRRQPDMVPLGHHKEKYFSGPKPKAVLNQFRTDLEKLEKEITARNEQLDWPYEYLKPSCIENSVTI
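Purified human 12hLO (150 nM final) in 25 mM Hepes, 0.01% Triton X-100, pH 7.0 was preincubated 15 min at room temperature with compound. Then 40 uM arachidonic acid was added, 30 min. Hydroperoxide was read by Fe-XO absorbance ratio 573/405 nm.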
DT40 TDP1 CPT: growth inhibition of DT40 Tdp1-/-;hTDP1 cells with camptothecin (screen for TDP1 inhibitors); 420,000 compounds, 12% hits; Potency, µM (highest dose often 46.2 µM), without a hit: at the top dose activity change, negative = growth inhibition, most hits filed as inhibitors; chicken DT40 Tdp1-/-;hTDP1 cells + 20 nM CPT, ATP luminescence, 48 h; note: potency is the fitted concentration of half-maximal effect; nearly all actives have a fitted effect of over 55% in size
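Cell growth measured by CellTiter-Glo luminescence after a minimum 48 h, 37 C compound exposure with 20 nM CPT in Tdp1-knockout DT40 cells stably expressing hTDP1, seeded 400/well; qHTS titration format.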
IL1B secr inh: blocks inflammasome-driven IL-1 beta release. THP-1 LPS/ATP IL-1B secretion, AlphaLISA, 16 h; hits give low values. activity change, % at 57.5 µM. 360,000 compounds, 4.7% hits; in the data active = activity change below about -50%; inconclusive = mostly about -30% to -49%
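Secreted IL-1B measured by AlphaLISA bead assay after 16 h compound exposure of THP-1 cells; compounds (final up to 57.5 uM) added 1 h before LPS (250 ng/mL) and ATP (1.25 mM) stimulation; lower signal means less secretion.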
HT1080 IDH1KD tx: HT-1080 IDH1 knockdown cell toxicity (counter line). 360,000 compounds, 2% hits. HT-1080 IDH1 knockdown viability, ATP luminescence, 48 h. Potency, µM (highest dose often 46.1 µM), inactives show at the top dose activity, negative = toxicity, hits mostly cytotoxic;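 note: potency is the fitted concentration of half-maximal effect; 0% = DMSO wells and -100% = cell-free medium wells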
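HT-1080-IDH1KD cells (IDH1 knocked down), 750/well in RPMI with 5% FBS, treated with compound 48 h at 37 degrees C. Viability by CellTiter-Glo luminescence, normalised to DMSO and no-cell wells; concentration-response curves classed.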
DT40 TDP1 no CPT: qHTS for Inhibitors of human tyrosyl-DNA phosphodiesterase 1 (TDP1): qHTS in cells in absence of CPT. Potency, µM (series often up to 46.2 µM), inactives show at the highest dose activity change, negative = growth inhibition, most hits filed as inhibitors. 420,000 compounds, 15% hits. DT40 Tdp1-/- hTDP1 cells, no CPT, ATP luminescence, 48 h. AID 686978, 2013; note: potency is the fitted concentration of half-maximal effect; nearly all actives have a fitted effect of over 55% in size
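Growth kinetics read by CellTiter-Glo luminescence after ≥48 hr at 37 °C. Cells: DT40 Tdp1-/- stably carrying human TDP1, 400 per well, compound exposure in the absence of CPT (DMSO vehicle).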
* = called active by the depositor; [ ] = another dose, or the depositor's remark. Unless noted, calls come from the whole dose curve; as a rule, active = well fitted curve in the direction sought with a large enough effect; inconclusive = small, poorly fitted or top-dose-only effect, or another doubt; inactive = no such curve, though single readings can be large; an effect the other way counts as inactive or inconclusive. Unless noted, % is set by controls: 0 for no effect and ±100 for the full control effect.

For COc1cc(/C=C(\C#N)C(=O)c2c(C)[nH]c3ccccc23)cc(OC)c1OC the results were HT1080NT lethal 3.5%, ALOX12 inh inconclusive, DT40 TDP1 CPT 10.7%, IL1B secr inh -4.8, HT1080 IDH1KD tx -0.3% and DT40 TDP1 no CPT inconclusive.
CCc1ccc(NC(=S)Nc2cccc3cnccc23)cc1 was read as HT1080NT lethal -4.6%, ALOX12 inh 14.0%, DT40 TDP1 CPT inconclusive, IL1B secr inh 17.4, HT1080 IDH1KD tx -2.6% and DT40 TDP1 no CPT 14.6µM*.
For COc1ccc(-c2noc(CN(C)Cc3ccccc3)n2)cc1 the results were HT1080NT lethal 9.1%, ALOX12 inh -2.4%, DT40 TDP1 CPT -15.7%, IL1B secr inh 23.5, HT1080 IDH1KD tx 6.7% and DT40 TDP1 no CPT 18.4µM*.
`O=C(c1ccc(F)cc1)N1CCCC(c2nc(C3CCOCC3)no2)C1` (stereo not drawn) gave ALOX12 inh 19.6%.
`CSCCC(NC(=O)c1ccco1)C(=O)N1CCCC(C(F)(F)F)C1` (stereo not drawn) gave HT1080NT lethal -0.6%, ALOX12 inh 47.8%, DT40 TDP1 CPT -6.6%, IL1B secr inh 2.7, HT1080 IDH1KD tx -3.7% and DT40 TDP1 no CPT inconclusive.
For COc1ccc(OC)c(CCNC(=O)c2ccc(CS(=O)(=O)c3ccc(Br)cc3)o2)c1 the results were HT1080NT lethal -3.3%, ALOX12 inh 0.0%, DT40 TDP1 CPT 20.6µM*, IL1B secr inh -11.7, HT1080 IDH1KD tx 0.6% and DT40 TDP1 no CPT inconclusive.
O=C(Nc1ccccc1)N1CCN(c2ccc(Cl)nn2)C(=O)C1 was read as ALOX12 inh 14.5%[6.33 µM].
For Cc1nn(C)c(C)c1CCC(=O)N1CCN(c2ccc(C#N)cc2)C(=O)C1 the results were ALOX12 inh 9.6%.
Screening CCN(C(=O)/C=C/c1ccc2c(c1)OCO2)c1ccccc1 returned HT1080NT lethal 21.1%, ALOX12 inh -26.1%, DT40 TDP1 CPT inconclusive, IL1B secr inh -3.9, HT1080 IDH1KD tx 16.0% and DT40 TDP1 no CPT inconclusive.
COc1ccc(CNCCCn2cnc(C(=O)Nc3ccc(C)c(C)c3)n2)cc1 was read as HT1080NT lethal -7.4%, ALOX12 inh inconclusive, DT40 TDP1 CPT inconclusive, IL1B secr inh -16.8, HT1080 IDH1KD tx -11.1% and DT40 TDP1 no CPT 16.4µM*.
`COc1cc2[nH]c(=O)n(CCCCCC(=O)N3CC=C(c4ccccc4)CC3)c(=O)c2cc1OC` gave HT1080NT lethal -7.5%, ALOX12 inh 0.0%, DT40 TDP1 CPT 25.9µM*, IL1B secr inh -73.1*, HT1080 IDH1KD tx -1.3% and DT40 TDP1 no CPT 16.4µM*.
For Nc1nc2ccccc2cc1C(=O)NCCCCc1ccccc1 the results were HT1080NT lethal inconclusive, DT40 TDP1 CPT 2.06µM*, IL1B secr inh 52.0, HT1080 IDH1KD tx inconclusive and DT40 TDP1 no CPT 1.64µM*.
`O=C(Cc1ccc(Cl)c(Cl)c1)NCc1ccccn1` gave ALOX12 inh 7.6%.
Screening CCC(c1nnnn1-c1ccc2c(c1)OCCO2)N1CCc2ccccc2C1 (stereo not drawn) returned HT1080NT lethal -1.6%, ALOX12 inh 5.1%, DT40 TDP1 CPT inconclusive, IL1B secr inh 4.1, HT1080 IDH1KD tx -9.0% and DT40 TDP1 no CPT inconclusive.
For CC(C)Oc1ccc(CNC(=O)c2ncoc2-c2cccs2)cc1 the results were ALOX12 inh 8.5%.
COc1ccc(N2CCN(C(=O)CSc3nc(-c4ccc(C(C)C)cc4)no3)CC2)cc1 was read as ALOX12 inh inconclusive, DT40 TDP1 CPT 18.4µM* and DT40 TDP1 no CPT 11.6µM*.
Screening CCCCOC(=O)c1cccc(NC(=O)c2cc3ccccc3o2)c1 returned ALOX12 inh -17.4%, DT40 TDP1 CPT 13µM* and DT40 TDP1 no CPT 5.17µM*.
Screening CCCNC(=O)COc1ccccc1[N+](=O)[O-] returned HT1080NT lethal 1.5%, ALOX12 inh 1.1%, DT40 TDP1 CPT 11.3%, IL1B secr inh 22.6, HT1080 IDH1KD tx 2.8% and DT40 TDP1 no CPT -5.0%.
CCc1nc2ccc(C(=O)Nc3cccc(OCC(=O)N(C)C)c3)cn2c1N(CCN(C)C)CC1CC1 was read as HT1080NT lethal 7.6%, ALOX12 inh 13.0%, DT40 TDP1 CPT 0.4%, IL1B secr inh -16.0, HT1080 IDH1KD tx 8.7% and DT40 TDP1 no CPT -0.3%.
`CC(=O)OC(c1nc2ccccc2c(=O)n1C1CC2(OC1=O)c1ccccc1N1C(=O)C(C)(C)N(O)C12)C(C)C` (stereo not drawn) gave HT1080NT lethal -4.1%, ALOX12 inh inconclusive, DT40 TDP1 CPT 16.4µM*, IL1B secr inh 3.6, HT1080 IDH1KD tx 0.2% and DT40 TDP1 no CPT 20.6µM*.
For Cc1cccc(C(C)C)c1NC(=O)C(Sc1ccccc1)c1ccccc1 (stereo not drawn) the results were ALOX12 inh 20.1%.
Cc1ccc2cc(CCNC(=O)c3cccs3)c(=O)[nH]c2c1C was read as HT1080NT lethal 10.9%, ALOX12 inh 4.7%, DT40 TDP1 CPT 23.1µM*, IL1B secr inh -20.3, HT1080 IDH1KD tx 7.8% and DT40 TDP1 no CPT inconclusive.
`CC1CCN(c2nnc(-c3cccs3)c3ccccc23)CC1` gave HT1080NT lethal -2.3%, ALOX12 inh inconclusive, DT40 TDP1 CPT 25.9µM*, IL1B secr inh inconclusive, HT1080 IDH1KD tx -9.5% and DT40 TDP1 no CPT inconclusive.
`CCc1nnc(N2C(=N)SCC2=O)s1` gave HT1080NT lethal 21.3%, ALOX12 inh inconclusive, DT40 TDP1 CPT 7.9%, IL1B secr inh 10.0, HT1080 IDH1KD tx 12.0% and DT40 TDP1 no CPT inconclusive.
For Cc1onc(-c2ccccc2)c1C(=O)OCCOc1ccc([N+](=O)[O-])cc1[N+](=O)[O-] the results were HT1080NT lethal -27.1%, ALOX12 inh 92.5%, DT40 TDP1 CPT inconclusive, IL1B secr inh -23.7, HT1080 IDH1KD tx inconclusive and DT40 TDP1 no CPT 20.6µM*.
For C[C@@H]1CN(Cc2nc3c(n2Cc2ccccc2)C(=O)N(CCOc2ccccc2)CCN3)C[C@H](C)O1 the results were ALOX12 inh 68.9%.
